# Legend:
# Assay in all cases: DAPPL (digital affinity profiling via proximity ligation, sequencing); 10 mM Tris-HCl pH 7.5, 50 mM NaCl, 1 mM DTT, 4% glycerol, room temperature, 30 min; GST-TFs on glutathione beads, 16-mer random dsDNA library, 0.1% formaldehyde crosslink after washing; high values mean tight binding
# FLI1 = target: T1, FLI1 (Homo sapiens, UniProt Q01543 1-452); settings: protein: recombinant; tags: N-terminal GST; dsDNA, one strand shown
# T1 sequence: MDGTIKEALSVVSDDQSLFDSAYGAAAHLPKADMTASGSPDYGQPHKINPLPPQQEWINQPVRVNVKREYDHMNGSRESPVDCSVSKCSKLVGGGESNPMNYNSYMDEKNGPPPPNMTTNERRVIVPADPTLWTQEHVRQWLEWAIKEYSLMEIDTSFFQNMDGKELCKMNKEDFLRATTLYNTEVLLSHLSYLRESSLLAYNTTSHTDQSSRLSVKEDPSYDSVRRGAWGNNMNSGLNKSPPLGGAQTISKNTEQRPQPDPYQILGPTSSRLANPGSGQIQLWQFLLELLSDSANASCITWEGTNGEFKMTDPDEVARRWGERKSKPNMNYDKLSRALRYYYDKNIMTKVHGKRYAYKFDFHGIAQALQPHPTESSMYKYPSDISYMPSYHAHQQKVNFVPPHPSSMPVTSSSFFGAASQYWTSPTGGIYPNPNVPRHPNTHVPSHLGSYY
# Outline: (§1)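 Sequencing on an Illumina NextSeq500 followed washing, crosslinking with 0.1% formaldehyde, proximity ligation (BsaI/T4 ligase, 1 h, 37 °C) and PCR amplification of pools that had been incubated for 30 min at room temperature with 200 nmole of a random double-stranded 16-mer DNA library in Tris/NaCl/DTT/glycerol buffer. Each pool held DNA-barcoded human transcription factors, expressed in yeast as GST fusions and captured on glutathione beads, plus a tag-only sample. Binding signal is a hexamer's read frequency for a factor divided by its frequency in the tag-only sample.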
# ELK1 = target: T2, ELK1 (Homo sapiens, UniProt P19419 1-428); settings: protein: recombinant; tags: N-terminal GST; dsDNA, one strand shown
# T2 sequence: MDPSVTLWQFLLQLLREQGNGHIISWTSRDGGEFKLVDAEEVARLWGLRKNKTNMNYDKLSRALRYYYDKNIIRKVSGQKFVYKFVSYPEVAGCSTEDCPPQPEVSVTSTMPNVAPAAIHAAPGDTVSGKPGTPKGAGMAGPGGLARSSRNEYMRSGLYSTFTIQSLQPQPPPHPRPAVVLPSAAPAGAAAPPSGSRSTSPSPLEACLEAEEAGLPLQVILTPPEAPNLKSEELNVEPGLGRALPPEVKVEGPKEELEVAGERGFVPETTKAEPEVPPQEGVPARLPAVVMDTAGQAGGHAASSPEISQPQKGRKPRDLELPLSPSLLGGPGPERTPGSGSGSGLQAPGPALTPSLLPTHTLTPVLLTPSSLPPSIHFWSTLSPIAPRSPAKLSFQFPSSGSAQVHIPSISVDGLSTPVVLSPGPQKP
# Outline: as §1
# GABPA = target: T3, GABPA (Homo sapiens, UniProt Q06546 1-454); settings: protein: recombinant; tags: N-terminal GST; dsDNA, one strand shown
# T3 sequence: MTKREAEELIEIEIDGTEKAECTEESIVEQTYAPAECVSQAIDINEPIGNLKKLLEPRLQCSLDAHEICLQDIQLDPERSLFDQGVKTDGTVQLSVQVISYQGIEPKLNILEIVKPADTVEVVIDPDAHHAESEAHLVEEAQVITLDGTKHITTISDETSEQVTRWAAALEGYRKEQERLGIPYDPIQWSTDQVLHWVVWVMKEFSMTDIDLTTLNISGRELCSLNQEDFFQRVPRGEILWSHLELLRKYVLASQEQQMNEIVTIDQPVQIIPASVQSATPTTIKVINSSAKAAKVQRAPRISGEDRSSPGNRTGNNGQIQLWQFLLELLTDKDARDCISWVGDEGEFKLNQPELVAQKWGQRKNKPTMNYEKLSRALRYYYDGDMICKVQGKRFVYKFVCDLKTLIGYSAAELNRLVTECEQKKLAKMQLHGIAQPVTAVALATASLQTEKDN
# Outline: as §1
# ERG = target: T4, ERG (Homo sapiens, UniProt P11308 1-479); settings: protein: recombinant; tags: N-terminal GST; dsDNA, one strand shown
# T4 sequence: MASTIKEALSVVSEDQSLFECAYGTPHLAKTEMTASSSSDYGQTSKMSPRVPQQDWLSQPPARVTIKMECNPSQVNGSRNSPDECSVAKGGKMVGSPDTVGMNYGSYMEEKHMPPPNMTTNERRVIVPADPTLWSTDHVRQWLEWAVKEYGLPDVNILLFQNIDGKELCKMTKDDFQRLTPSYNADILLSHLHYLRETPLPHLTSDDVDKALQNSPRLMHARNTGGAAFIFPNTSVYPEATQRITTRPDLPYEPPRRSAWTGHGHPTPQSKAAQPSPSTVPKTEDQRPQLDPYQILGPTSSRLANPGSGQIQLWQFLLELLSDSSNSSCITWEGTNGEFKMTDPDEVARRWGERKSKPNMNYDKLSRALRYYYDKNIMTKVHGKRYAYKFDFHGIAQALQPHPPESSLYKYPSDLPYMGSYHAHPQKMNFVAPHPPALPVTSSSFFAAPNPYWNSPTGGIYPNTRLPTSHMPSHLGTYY
# Outline: as §1
# ELF1 = ELF1 (Homo sapiens, UniProt P32519 1-619); settings: protein: recombinant; tags: N-terminal GST; dsDNA, one strand shown
# Outline: as §1
# EHF = target: T5, EHF (Homo sapiens, UniProt Q9NZC4 1-300); settings: protein: recombinant; tags: N-terminal GST; dsDNA, one strand shown
# T5 sequence: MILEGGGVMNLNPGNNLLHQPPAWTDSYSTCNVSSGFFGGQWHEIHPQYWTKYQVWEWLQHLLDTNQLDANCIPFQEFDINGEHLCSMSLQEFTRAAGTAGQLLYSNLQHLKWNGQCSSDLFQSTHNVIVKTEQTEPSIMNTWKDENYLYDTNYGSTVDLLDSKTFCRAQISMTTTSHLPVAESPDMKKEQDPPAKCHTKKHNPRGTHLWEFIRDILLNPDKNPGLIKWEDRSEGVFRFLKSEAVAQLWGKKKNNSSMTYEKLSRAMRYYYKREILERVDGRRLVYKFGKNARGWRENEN
# Outline: as §1
# SPI1 = SPI1 (Homo sapiens, UniProt P17947 1-270); settings: protein: recombinant; tags: N-terminal GST; dsDNA, one strand shown
# Outline: as §1
# SPIB = SPIB (Homo sapiens, UniProt Q01892 1-262); settings: protein: recombinant; tags: N-terminal GST; dsDNA, one strand shown
# Outline: as §1
# ELK3 = target: T6, ELK3 (Homo sapiens, UniProt P41970 1-407); settings: protein: recombinant; tags: N-terminal GST; dsDNA, one strand shown
# T6 sequence: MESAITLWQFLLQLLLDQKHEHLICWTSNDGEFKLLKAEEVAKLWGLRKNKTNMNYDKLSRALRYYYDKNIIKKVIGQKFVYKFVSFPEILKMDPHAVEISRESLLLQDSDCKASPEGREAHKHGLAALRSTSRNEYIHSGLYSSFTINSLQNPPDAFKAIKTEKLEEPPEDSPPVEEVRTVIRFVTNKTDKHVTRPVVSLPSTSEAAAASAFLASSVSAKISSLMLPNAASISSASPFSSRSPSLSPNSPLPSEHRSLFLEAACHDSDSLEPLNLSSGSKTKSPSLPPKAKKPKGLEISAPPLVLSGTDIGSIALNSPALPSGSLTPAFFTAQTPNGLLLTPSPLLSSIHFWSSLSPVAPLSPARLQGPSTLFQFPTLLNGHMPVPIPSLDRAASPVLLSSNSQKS
# Outline: as §1
# FEV = target: T7, FEV (Homo sapiens, UniProt Q99581 1-238); settings: protein: recombinant; tags: N-terminal GST; dsDNA, one strand shown
# T7 sequence: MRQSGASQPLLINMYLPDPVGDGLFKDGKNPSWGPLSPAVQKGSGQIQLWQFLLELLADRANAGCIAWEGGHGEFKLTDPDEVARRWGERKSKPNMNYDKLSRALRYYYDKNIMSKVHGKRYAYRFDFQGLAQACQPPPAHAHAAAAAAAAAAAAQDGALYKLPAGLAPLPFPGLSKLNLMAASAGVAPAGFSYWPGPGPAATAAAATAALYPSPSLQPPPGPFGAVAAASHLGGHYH
# Outline: as §1
# ETV5 = ETV5 (Homo sapiens, UniProt P41161 1-510); settings: protein: recombinant; tags: N-terminal GST; dsDNA, one strand shown
# Outline: as §1
# HSF1 = HSF1 (Homo sapiens, UniProt Q00613 1-529); settings: protein: recombinant; tags: N-terminal GST; chain copies: 3; dsDNA, one strand shown
# Outline: as §1
# SPIC = target: T8, SPIC (Homo sapiens, UniProt Q8N5J4 1-248); settings: protein: recombinant; tags: N-terminal GST; dsDNA, one strand shown
# T8 sequence: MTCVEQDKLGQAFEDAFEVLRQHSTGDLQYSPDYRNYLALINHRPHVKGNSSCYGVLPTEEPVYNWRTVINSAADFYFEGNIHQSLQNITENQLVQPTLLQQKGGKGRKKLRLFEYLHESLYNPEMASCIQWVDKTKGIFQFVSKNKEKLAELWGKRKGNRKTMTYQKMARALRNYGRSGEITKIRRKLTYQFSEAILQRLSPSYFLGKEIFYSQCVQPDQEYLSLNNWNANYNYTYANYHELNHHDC
# Outline: as §1
# ELF4 = ELF4 (Homo sapiens, UniProt Q99607 1-663); settings: protein: recombinant; tags: N-terminal GST; dsDNA, one strand shown
# Outline: as §1
# ELK4 = target: T9, ELK4 (Homo sapiens, UniProt P28324-2 1-405); settings: protein: recombinant; tags: N-terminal GST; dsDNA, one strand shown
# T9 sequence: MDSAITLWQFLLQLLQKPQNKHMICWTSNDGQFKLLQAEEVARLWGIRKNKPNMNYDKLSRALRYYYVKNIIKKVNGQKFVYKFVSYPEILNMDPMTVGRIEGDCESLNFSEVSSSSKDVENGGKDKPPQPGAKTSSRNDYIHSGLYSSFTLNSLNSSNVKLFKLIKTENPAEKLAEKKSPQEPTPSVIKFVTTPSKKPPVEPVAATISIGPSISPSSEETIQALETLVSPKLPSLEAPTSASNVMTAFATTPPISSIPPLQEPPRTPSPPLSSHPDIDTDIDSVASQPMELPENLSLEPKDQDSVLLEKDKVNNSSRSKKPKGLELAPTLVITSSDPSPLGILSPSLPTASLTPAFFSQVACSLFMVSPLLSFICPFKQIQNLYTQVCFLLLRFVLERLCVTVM
# Outline: as §1
# ETV2 = target: T10, ETV2 (Homo sapiens, UniProt O00321 1-342); settings: protein: recombinant; tags: N-terminal GST; dsDNA, one strand shown
# T10 sequence: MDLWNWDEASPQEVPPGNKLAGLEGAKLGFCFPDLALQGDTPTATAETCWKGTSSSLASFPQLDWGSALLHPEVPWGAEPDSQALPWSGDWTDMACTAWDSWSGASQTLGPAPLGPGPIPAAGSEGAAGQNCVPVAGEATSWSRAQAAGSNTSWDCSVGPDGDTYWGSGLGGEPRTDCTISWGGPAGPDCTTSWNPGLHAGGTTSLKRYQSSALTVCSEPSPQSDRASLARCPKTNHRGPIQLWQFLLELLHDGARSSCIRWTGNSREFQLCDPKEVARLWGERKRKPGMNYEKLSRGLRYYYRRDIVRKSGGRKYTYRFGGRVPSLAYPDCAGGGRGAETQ
# Outline: as §1
# ELF3 = target: T11, ELF3 (Homo sapiens, UniProt P78545 1-371); settings: protein: recombinant; tags: N-terminal GST; dsDNA, one strand shown
# T11 sequence: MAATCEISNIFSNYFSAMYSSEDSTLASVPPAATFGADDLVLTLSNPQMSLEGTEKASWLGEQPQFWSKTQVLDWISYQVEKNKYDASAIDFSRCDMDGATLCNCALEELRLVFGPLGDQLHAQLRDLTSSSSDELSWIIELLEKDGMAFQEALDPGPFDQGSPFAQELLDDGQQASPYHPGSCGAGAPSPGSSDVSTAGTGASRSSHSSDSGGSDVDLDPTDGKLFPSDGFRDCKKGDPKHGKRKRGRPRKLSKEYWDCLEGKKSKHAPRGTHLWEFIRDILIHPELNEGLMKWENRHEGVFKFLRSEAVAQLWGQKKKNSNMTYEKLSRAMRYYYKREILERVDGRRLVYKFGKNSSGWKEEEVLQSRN
# Outline: as §1
# CRX = CRX (Homo sapiens, UniProt O43186 1-299); settings: protein: recombinant; tags: N-terminal GST; dsDNA, one strand shown
# Outline: as §1
# ETV1 = ETV1 (Homo sapiens, UniProt P50549 1-477); settings: protein: recombinant; tags: N-terminal GST; dsDNA, one strand shown
# Outline: as §1
# Sequence of ETV5 (P41161 whole entry): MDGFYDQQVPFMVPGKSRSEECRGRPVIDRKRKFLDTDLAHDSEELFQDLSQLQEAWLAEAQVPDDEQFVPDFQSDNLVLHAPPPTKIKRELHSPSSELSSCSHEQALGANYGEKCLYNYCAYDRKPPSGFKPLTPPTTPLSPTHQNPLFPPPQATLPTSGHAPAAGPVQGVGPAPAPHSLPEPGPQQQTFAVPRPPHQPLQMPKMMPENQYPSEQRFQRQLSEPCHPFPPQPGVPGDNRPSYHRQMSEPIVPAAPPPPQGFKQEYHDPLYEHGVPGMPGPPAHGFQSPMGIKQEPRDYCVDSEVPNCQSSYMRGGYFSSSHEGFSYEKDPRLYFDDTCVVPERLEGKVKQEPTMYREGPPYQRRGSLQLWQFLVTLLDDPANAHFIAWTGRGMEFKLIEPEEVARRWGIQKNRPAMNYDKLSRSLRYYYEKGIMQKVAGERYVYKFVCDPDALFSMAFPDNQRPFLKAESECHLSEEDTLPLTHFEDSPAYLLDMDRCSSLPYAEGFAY
# Sequence of ELF4 (Q99607 whole entry): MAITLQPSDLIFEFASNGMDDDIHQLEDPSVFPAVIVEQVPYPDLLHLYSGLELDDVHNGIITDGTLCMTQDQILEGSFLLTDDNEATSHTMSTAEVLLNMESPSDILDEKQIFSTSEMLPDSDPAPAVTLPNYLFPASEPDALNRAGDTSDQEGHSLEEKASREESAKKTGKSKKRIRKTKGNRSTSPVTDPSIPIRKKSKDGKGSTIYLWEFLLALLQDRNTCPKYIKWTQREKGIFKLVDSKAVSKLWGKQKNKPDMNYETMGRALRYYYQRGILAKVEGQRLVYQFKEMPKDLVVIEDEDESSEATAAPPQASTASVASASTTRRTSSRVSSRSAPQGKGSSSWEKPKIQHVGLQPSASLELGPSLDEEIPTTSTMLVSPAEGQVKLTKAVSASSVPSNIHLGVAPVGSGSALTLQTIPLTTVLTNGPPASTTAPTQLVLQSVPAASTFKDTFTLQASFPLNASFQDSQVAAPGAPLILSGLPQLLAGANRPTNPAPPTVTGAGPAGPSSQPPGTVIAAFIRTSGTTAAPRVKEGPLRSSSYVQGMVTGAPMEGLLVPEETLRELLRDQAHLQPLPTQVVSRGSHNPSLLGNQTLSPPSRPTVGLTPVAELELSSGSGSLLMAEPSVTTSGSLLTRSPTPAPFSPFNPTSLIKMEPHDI
# Sequence of CRX (O43186 whole entry): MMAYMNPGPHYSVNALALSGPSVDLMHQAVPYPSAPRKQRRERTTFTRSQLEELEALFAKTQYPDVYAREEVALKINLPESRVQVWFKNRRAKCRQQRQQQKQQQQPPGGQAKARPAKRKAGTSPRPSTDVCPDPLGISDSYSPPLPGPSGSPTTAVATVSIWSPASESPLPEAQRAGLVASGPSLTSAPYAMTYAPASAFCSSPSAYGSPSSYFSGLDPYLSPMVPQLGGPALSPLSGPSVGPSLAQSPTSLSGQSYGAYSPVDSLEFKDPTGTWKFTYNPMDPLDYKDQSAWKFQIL
# Sequence of SPIB (Q01892 whole entry): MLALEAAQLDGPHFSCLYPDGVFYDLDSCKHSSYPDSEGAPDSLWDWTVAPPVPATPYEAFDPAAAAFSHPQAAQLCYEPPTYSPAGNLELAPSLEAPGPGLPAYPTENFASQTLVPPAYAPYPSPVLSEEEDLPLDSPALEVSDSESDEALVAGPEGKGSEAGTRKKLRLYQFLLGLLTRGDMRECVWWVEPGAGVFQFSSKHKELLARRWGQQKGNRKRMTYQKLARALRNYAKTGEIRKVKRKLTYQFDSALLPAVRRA
# Sequence of HSF1 (Q00613 whole entry): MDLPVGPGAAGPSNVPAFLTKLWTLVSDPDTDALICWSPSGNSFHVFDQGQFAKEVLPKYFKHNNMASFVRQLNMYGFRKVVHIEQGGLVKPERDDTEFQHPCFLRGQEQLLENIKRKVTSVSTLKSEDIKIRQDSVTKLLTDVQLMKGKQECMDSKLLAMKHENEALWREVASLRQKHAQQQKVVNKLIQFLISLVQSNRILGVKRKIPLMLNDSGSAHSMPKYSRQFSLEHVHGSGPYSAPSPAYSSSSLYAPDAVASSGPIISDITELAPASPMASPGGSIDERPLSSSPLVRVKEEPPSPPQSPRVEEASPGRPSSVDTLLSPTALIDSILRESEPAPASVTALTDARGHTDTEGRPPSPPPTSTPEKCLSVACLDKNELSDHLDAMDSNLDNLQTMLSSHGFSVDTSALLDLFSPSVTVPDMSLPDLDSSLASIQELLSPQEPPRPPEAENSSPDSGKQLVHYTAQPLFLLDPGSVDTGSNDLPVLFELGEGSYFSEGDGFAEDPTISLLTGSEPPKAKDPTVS
# Sequence of ELF1 (P32519 whole entry): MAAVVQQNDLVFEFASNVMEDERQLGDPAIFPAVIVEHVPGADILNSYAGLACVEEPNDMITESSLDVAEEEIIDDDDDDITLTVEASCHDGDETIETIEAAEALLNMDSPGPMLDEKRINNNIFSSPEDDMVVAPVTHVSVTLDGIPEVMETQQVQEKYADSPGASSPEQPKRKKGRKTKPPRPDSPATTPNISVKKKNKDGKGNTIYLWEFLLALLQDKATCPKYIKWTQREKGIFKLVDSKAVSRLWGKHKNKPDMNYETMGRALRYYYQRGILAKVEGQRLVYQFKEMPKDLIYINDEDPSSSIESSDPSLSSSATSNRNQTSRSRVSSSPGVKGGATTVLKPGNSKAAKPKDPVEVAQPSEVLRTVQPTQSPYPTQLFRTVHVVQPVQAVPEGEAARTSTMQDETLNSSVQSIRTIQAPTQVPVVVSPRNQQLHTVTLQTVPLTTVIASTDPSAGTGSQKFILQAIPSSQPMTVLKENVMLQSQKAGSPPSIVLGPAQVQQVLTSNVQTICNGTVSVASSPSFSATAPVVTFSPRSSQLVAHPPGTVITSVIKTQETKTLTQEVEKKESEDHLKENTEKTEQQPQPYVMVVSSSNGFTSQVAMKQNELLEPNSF
# Sequence of ETV1 (P50549 whole entry): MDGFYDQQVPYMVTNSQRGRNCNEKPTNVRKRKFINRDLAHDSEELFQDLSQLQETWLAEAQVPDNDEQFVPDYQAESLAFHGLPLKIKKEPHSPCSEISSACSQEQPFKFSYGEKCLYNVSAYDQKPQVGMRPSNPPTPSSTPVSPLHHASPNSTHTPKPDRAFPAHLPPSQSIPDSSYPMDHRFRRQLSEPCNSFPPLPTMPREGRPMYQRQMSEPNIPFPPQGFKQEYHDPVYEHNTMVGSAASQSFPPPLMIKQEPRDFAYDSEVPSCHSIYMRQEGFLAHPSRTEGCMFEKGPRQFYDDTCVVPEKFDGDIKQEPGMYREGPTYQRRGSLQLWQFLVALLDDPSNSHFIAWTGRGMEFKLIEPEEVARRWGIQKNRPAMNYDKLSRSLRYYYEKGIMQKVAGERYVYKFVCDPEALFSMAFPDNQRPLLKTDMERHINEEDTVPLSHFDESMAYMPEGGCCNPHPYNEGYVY
sequence,measurement,setting,value
TTCCCA,binding signal,FLI1,"1.18 fold enrichment (6-mer frequency, TF over GST control)"
same,binding signal,ELK1,"1.3 fold enrichment (6-mer frequency, TF over GST control)"
same,binding signal,GABPA,"1.2 fold enrichment (6-mer frequency, TF over GST control)"
same,binding signal,ERG,"1.3 fold enrichment (6-mer frequency, TF over GST control)"
same,binding signal,ELF1,"1.3 fold enrichment (6-mer frequency, TF over GST control)"
same,binding signal,EHF,"1.34 fold enrichment (6-mer frequency, TF over GST control)"
same,binding signal,SPI1,"1.28 fold enrichment (6-mer frequency, TF over GST control)"
same,binding signal,SPIB,"1.34 fold enrichment (6-mer frequency, TF over GST control)"
same,binding signal,ELK3,"1.17 fold enrichment (6-mer frequency, TF over GST control)"
same,binding signal,FEV,"1.16 fold enrichment (6-mer frequency, TF over GST control)"
same,binding signal,ETV5,"1.29 fold enrichment (6-mer frequency, TF over GST control)"
same,binding signal,HSF1,"1.08 fold enrichment (6-mer frequency, TF over GST control)"
same,binding signal,SPIC,"1.23 fold enrichment (6-mer frequency, TF over GST control)"
same,binding signal,ELF4,"1.26 fold enrichment (6-mer frequency, TF over GST control)"
same,binding signal,ELK4,"1.08 fold enrichment (6-mer frequency, TF over GST control)"
same,binding signal,ETV2,"1.13 fold enrichment (6-mer frequency, TF over GST control)"
same,binding signal,ELF3,"1.27 fold enrichment (6-mer frequency, TF over GST control)"
same,binding signal,CRX,"1.16 fold enrichment (6-mer frequency, TF over GST control)"
same,binding signal,ETV1,"1.2 fold enrichment (6-mer frequency, TF over GST control)"

# — paper PMC7862700, “An all-to-all approach to the identification of sequence-specific readers for epigenetic DNA modifications on cytosine”
